Test in all cases: qHTS profiling for inhibitors of Plasmodium falciparum proliferation (AID 504749); also: nearly all actives have a fitted effect of over 60% in size
Details in all cases: P. falciparum in erythrocytes, SYBR Green DNA, 72 h; series mostly up to 28.7 µM
For orientation: In qHTS, concentration-response curves come from the screen itself.

One assay relates to DIV30. In a few lines: (§1)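 Each compound contacts P. falciparum-infected red blood cells for 72 h at 37 C; lysis buffer (Tris, EDTA, saponin, Triton X, SYBR Green I) is added and fluorescence measured next morning; values normalized to controls.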
For a further assay, the system named is ECU. In a few lines:
as §1

The test system of the next assay is FAB9. A digest of the protocol:
as §1

The subject of the next assay is GB4. A digest of the protocol: as §1
In another assay the test system is HB3. A digest of the protocol:
as §1

For a further assay, the system named is ICS. A digest of the protocol:
as §1

The test system of a further assay is JCK. In a few lines:
as §1

A further assay deals with N140. A digest of the protocol:
as §1

The next assay relates to PAD. In a few lines:
as §1

A further assay has as its system PC15. In a few lines: as §1
The subject of a further assay is PC26. A digest of the protocol:
as §1

A further assay relates to PC49. In a few lines: as §1
The next assay deals with SC27B. In a few lines: as §1
In a further assay the test system is TAB109. A digest of the protocol:
as §1

The test system of the next assay is TAB113. A digest of the protocol: as §1
In the next assay the test system is DIV14. In a few lines: as §1
The next assay deals with DIV17. In a few lines: as §1
For a further assay, the system named is Dd2. A digest of the protocol:
as §1

For another assay, the system named is P93_24. In a few lines:
as §1

The test system of the next assay is P94_40. In a few lines:
as §1

Inconclusive results are not listed. Calls of active or inactive are those of the source. Calls follow the shape of the dose curve; as a rule, active = well fitted inhibition curve with a large enough effect; inconclusive = small, poorly fitted or top-dose-only effect; inactive = flat fitted curve, though single readings scatter.

The source of these data is PubChem BioAssay (NCATS).
Potency is read from the fitted curve at half-maximal effect.

Turning to `NC1CCN(c2cccc(Cl)n2)CC1`, the Potency entry in the assay on DIV30, in the assay with ECU, in the assay with FAB9, with HB3, with ICS and with JCK was “inactive” throughout. The Potency entry with N140, with PAD, in the assay with PC15, in the assay on PC26, in the assay with PC49 and in the assay on SC27B was “inactive” in each case. Besides, the Potency result with TAB109 and with TAB113 was “inactive” each time. In addition, the Potency with GB4 is 7.57 µM (active).
Take `COc1ccc2[nH]c(S(=O)Cc3ncc(C)c(OC)c3C)nc2n1` (configuration not stated): the Potency with DIV14 is 3.38 µM (active); in the assay with DIV17, 4.78 µM (active); in the assay on Dd2 it was 12.6 µM (active); in the assay with ECU it was 6.31 µM (active); in the assay on ICS, 7.94 µM (active); with N140, 6.31 µM (active). Also, the Potency was 7.94 µM (active) with P93_24; 8.91 µM (active) in the assay with P94_40; 4.47 µM (active) in the assay with PAD; 7.94 µM (active) in the assay on PC49; 8.91 µM (active) in the assay with SC27B; 8.91 µM (active) with TAB109. For the same molecule, the Potency with TAB113 was 8.91 µM (active).
As to `CN(C)CCN(Cc1ccccc1)c1ccccn1`, the Potency result in the assay with ECU, with FAB9, in the assay on HB3, in the assay with JCK, in the assay on P94_40 and in the assay with PAD was “inactive” each time. Further, the Potency entry with PC15, with PC49, in the assay on SC27B and in the assay on TAB113 was “inactive” throughout.
Turning to `CC(C(O)c1ccc(O)cc1)N1CCC(Cc2ccccc2)CC1` (configuration not stated), the Potency in the assay on DIV14 is 13.5 µM (active); in the assay with DIV17 it was 15.1 µM (active); with Dd2, 8.91 µM (active); in the assay with GB4, 7.57 µM (active); in the assay on P93_24 it was 11.2 µM (active). The Potency entry with FAB9 and in the assay with PC49 was “inactive” throughout.
For the molecule `c1ccc(CN(CC2=NCCN2)c2ccccc2)cc1`, the Potency in the assay with DIV14 was 6.75 µM (active); with DIV17, 7.57 µM (active); with Dd2 it was 12.6 µM (active); in the assay with PC49, 3.16 µM (active). Moreover, the Potency entry in the assay on FAB9 and with HB3 was “inactive” each time.
For `CNCCC(Oc1ccc(C(F)(F)F)cc1)c1ccccc1` (configuration not stated), the Potency in the assay with DIV14 is 3.01 µM (active); in the assay with DIV17, 6.75 µM (active); in the assay with DIV30 it was 6.75 µM (active); in the assay on GB4, 13.5 µM (active); in the assay on ICS it was 7.94 µM (active). Besides, the Potency result in the assay with FAB9 and in the assay on HB3 was “inactive” throughout.
With `Cc1c(O)cccc1C(=O)N[C@@H](CSc1ccccc1)[C@H](O)CN1C[C@H]2CCCC[C@H]2C[C@H]1C(=O)NC(C)(C)C`, the Potency with DIV14 was 16.9 µM (active); in the assay on DIV30, 15.1 µM (active); in the assay with Dd2, 11.2 µM (active); in the assay on ECU, 11.2 µM (active); in the assay on HB3, 10 µM (active); in the assay with ICS it was 4.47 µM (active). In addition, the Potency was 7.94 µM (active) in the assay with N140; 8.91 µM (active) in the assay with P93_24; 10 µM (active) in the assay with P94_40; 10 µM (active) in the assay on PAD; 7.94 µM (active) in the assay on SC27B; 12.6 µM (active) in the assay on TAB113. The Potency result in the assay on FAB9 is “inactive”.
Regarding `[Cl][In]([Cl])[Cl]`, the Potency with DIV30 is 15.1 µM (active); with Dd2 it was 11.2 µM (active); in the assay on ICS, 2.51 µM (active); in the assay on P93_24, 10 µM (active).
For `CCN(CC)CCNC(C(=O)OCCC(C)C)c1ccccc1` (configuration not stated), the Potency in the assay with DIV14 was 4.26 µM (active); in the assay with DIV17, 7.57 µM (active); in the assay with Dd2, 7.08 µM (active); with GB4 it was 7.57 µM (active); with ICS it was 5.62 µM (active); with P93_24, 8.91 µM (active). The Potency entry in the assay on FAB9, with HB3, in the assay on JCK, in the assay on PAD and in the assay on SC27B was “inactive” in each case.
With `CN1CCC[C@@H]1Cc1c[nH]c2ccc(CCS(=O)(=O)c3ccccc3)cc12`, the Potency with DIV14 was 9.53 µM (active); with DIV17, 7.57 µM (active); with Dd2, 12.6 µM (active); with ICS, 7.08 µM (active). For the same molecule, the Potency entry with FAB9, with HB3, in the assay with JCK, with SC27B and in the assay on TAB113 was “inactive” throughout.
Turning to `CCOc1nc2cccc(C(=O)O)c2n1Cc1ccc(-c2ccccc2-c2nn[nH]n2)cc1`, the Potency result with Dd2, in the assay on FAB9, in the assay with GB4, with HB3, in the assay on JCK and with P93_24 was “inactive” each time. For the same molecule, the Potency result in the assay with PAD, with PC15, in the assay with PC49 and in the assay on TAB109 was “inactive” throughout. Besides, the Potency in the assay with SC27B was 11.2 µM (active).
As to `CNC(=O)Oc1ccc2c(c1)[C@]1(C)CCN(C)[C@@H]1N2C`, the Potency in the assay on DIV17 is 4.26 µM (active); in the assay with ECU, 1.78 µM (active); with FAB9, 2 µM (active); in the assay with GB4, 4.78 µM (active); in the assay on HB3, 2 µM (active); with JCK, 2.82 µM (active). For the same molecule, the Potency with N140 is 1.78 µM (active); with P93_24, 1.58 µM (active); with P94_40, 1.58 µM (active); in the assay on PAD, 1.41 µM (active); in the assay on PC15 it was 1.78 µM (active); in the assay with PC49, 2 µM (active). Also, in the assay on TAB109, the Potency is 2.24 µM (active).
`CSc1ccc2c(c1)N(CCC1CCCCN1C)c1ccccc1S2` (configuration not stated): the Potency in the assay on DIV14 was 10.7 µM (active); in the assay with DIV17 it was 10.7 µM (active); in the assay on ECU, 11.2 µM (active); in the assay on GB4 it was 10.7 µM (active); with ICS it was 10 µM (active); in the assay with P93_24, 11.2 µM (active). Also, the Potency with P94_40 was 7.08 µM (active); in the assay with PAD, 8.91 µM (active); in the assay on PC15 it was 10 µM (active); with SC27B, 12.6 µM (active); with TAB109, 8.91 µM (active); in the assay on TAB113, 10 µM (active). Further, in the assay on HB3, the Potency entry is “inactive”.
